# Laboratory results reported in PubChem BioAssay (NCI).
# The panel holds about 79,000 compounds, 15% with a hit somewhere; the sample as a whole holds those more often. A number with no mark means an inactive call. Active and inactive are the calls of the source. Rule as the data show it: active = growth inhibition above about 70%; inactive = the rest.
# Legend:
# [1] = NCI Yeast Anticancer Drug Screen. Data for the rad50 strain (AID 155);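 also: 0% = growth of vehicle-only cultures of the same strain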; details: S. cerevisiae rad50 strain growth inhibition, hits give high values
# Outline: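 A DNA repair-deficient yeast mutant serves as the test organism; compound-induced growth inhibition is calculated against vehicle-treated cells.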
# [2] = NCI Yeast Anticancer Drug Screen. Data for the mec2-1 strain (AID 157); details: S. cerevisiae mec2-1 strain, hits give high values
# Outline: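 Growth inhibition is read against vehicle-treated controls after compound exposure of the mec2-1 yeast strain, which is defective in DNA damage repair or cell cycle control.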
# [3] = NCI Yeast Anticancer Drug Screen. Data for the sgs1 mgt1 strain (AID 161);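 also: 0% = growth of cultures given vehicle only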; details: S. cerevisiae sgs1 mgt1 strain, hits give high values
# Outline: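 Yeast cells carrying a defined DNA-repair defect were exposed to test compounds. Growth inhibition was measured relative to vehicle-treated controls.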
# [4] = NCI Yeast Anticancer Drug Screen. Data for the cln2 rad14 strain (AID 165);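 also: 0% = growth equal to vehicle treated cultures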; details: S. cerevisiae cln2 rad14 strain, hits give high values
# Outline: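 Growth inhibition, relative to vehicle-treated controls, is the read-out. The test organism is a yeast strain with defined genetic alterations, cln2 rad14.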
# [5] = NCI Yeast Anticancer Drug Screen. Data for the bub3 strain (AID 167); details: S. cerevisiae bub3 mutant strain, hits give high values
# Outline: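 Inhibition values come from growth of compound-treated mutant yeast normalised to vehicle-treated controls.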
# [6] = NCI Yeast Anticancer Drug Screen. Data for the mlh1 rad18 strain (AID 175); details: S. cerevisiae mlh1 rad18 strain growth inhibition, hits give high values
# Outline: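 Cells of a genetically altered yeast strain, deficient in DNA damage repair, were treated with compound. Their growth was then compared with that of vehicle-treated cultures to give inhibition.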
# [7] = at 5.0 µM (retest, dose inferred, filed as 0.5)
# [8] = at 50.0 µM (retest, dose inferred, filed as 5.0)
SMILES,"growth inhibition [1, 7]","growth inhibition [1, 8]",growth inhibition ([1]; at 50.0 µM),"growth inhibition [2, 7]","growth inhibition [2, 8]",growth inhibition ([2]; at 50.0 µM),"growth inhibition [3, 7]","growth inhibition [3, 8]",growth inhibition ([3]; at 50.0 µM),"growth inhibition [4, 7]","growth inhibition [4, 8]",growth inhibition ([4]; at 50.0 µM),"growth inhibition [5, 7]","growth inhibition [5, 8]",growth inhibition ([5]; at 50.0 µM),"growth inhibition [6, 7]","growth inhibition [6, 8]",growth inhibition ([6]; at 50.0 µM)
C[n+]1c(/C=C/c2ccc(O)c3ccccc23)[se]c2ccccc21,-3%,78% (active),84.8% (active),-13%,40%,47.4%,-24%,76% (active),87.1% (active),-2%,16%,41.2%,-5%,20%,74.6% (active),13%,81% (active),78.9% (active)
CC(Br)C(=O)C(CCN(C)C)(c1ccccc1)c1ccc(Br)s1 (stereo not given),-9%,13%,4%,-9%,-6%,0.55%,-25%,10%,0.8%,-12%,2%,80.6% (active),-11%,-5%,16.1%,-6%,14%,11.9%
CCC1CN1P(=O)(Oc1ccccc1)N1CC1CC (stereo not given),-2%,15%,-5.7%,-1%,-42%,-17.2%,-1%,2%,-14.8%,-11%,-7%,-16.4%,7%,52%,57.5%,-2%,6%,-20%
CC1(C(=O)O)CCCC2(C)c3cc(O)ccc3CCC12 (stereo not given),2%,83% (active),18.4%,2%,86% (active),13%,2%,88% (active),46.4%,-3%,89% (active),52.4%,5%,87% (active),41.9%,3%,89% (active),42.5%
COC1=C(Cl)C(=O)c2ccccc2C1=O,8%,98% (active),99.2% (active),15%,99% (active),99.5% (active),6%,99% (active),99.6% (active),-2%,98% (active),99.1% (active),30%,98% (active),99.2% (active),7%,99% (active),99.4% (active)
CC12CCC(=O)C=C1CCC1C2CCC2(C)C(O[Si](C)(C)OC3CCC4C5CCC6=CC(=O)CCC6(C)C5CCC34C)CCC12 (stereo not given),3%,44%,98.8% (active),-12%,16%,98.7% (active),0%,37%,95.8% (active),1%,33%,58.4%,-1%,0%,97.1% (active),6%,53%,96.8% (active)
Oc1c(I)cc(I)cc1I,-6%,91% (active),38%,-3%,95% (active),43%,-9%,53%,7.7%,-4%,94% (active),-32.6%,-5%,82% (active),67.6%,-3%,92% (active),63.4%
OC1CCCC2CCCNC12 (stereo not given),84% (active),97% (active),86.4% (active),79% (active),98% (active),90% (active),97% (active),98% (active),90% (active),81% (active),98% (active),86.3% (active),96% (active),98% (active),91.8% (active),73% (active),97% (active),91.2% (active)
C#CC(O)(CC)CC,-4%,10%,69.1%,0%,-4%,13.4%,-3%,-2%,77.1% (active),-6%,-5%,3.5%,-1%,2%,38.8%,-1%,9%,73.5% (active)
N#C[S-].[La+3].c1ccc(-c2ccccn2)nc1.c1ccc(-c2ccccn2)nc1.c1ccc(-c2ccccn2)nc1,61%,98% (active),91.5% (active),41%,99% (active),93.8% (active),46%,99% (active),93% (active),33%,90% (active),91.9% (active),60%,99% (active),92% (active),56%,99% (active),91.3% (active)
O=[As](O)(O)c1ccc(Cc2ccc([As](=O)(O)O)cc2)cc1,82% (active),100% (active),99.2% (active),62%,100% (active),99.5% (active),26%,99% (active),99% (active),59%,99% (active),98.5% (active),66%,100% (active),99.1% (active),78% (active),99% (active),99.2% (active)
CC1(C)N=C(N)N=C(N)N1c1ccc(OCC(=O)Nc2cccc(S(=O)(=O)F)c2)c(Cl)c1,4%,38%,70.5% (active),-20%,97% (active),95.6% (active),-3%,63%,64.1%,-2%,-5%,-25.9%,-6%,32%,-1.45%,12%,65%,45%
CCCCCCCCc1ccc(OCCN(CCCl)CCCl)cc1,3%,99% (active),98.7% (active),-23%,100% (active),99.4% (active),-130%,99% (active),99.1% (active),-2%,99% (active),99.3% (active),-4%,99% (active),99.2% (active),4%,99% (active),99.2% (active)
CC1=CC(=O)c2c(O)cccc2C1=O,18%,100% (active),85.8% (active),29%,99% (active),90.1% (active),19%,99% (active),92% (active),7%,99% (active),90.3% (active),23%,99% (active),90.5% (active),30%,98% (active),89% (active)
C[CH2][Hg],98% (active),99% (active),99.1% (active),100% (active),99% (active),99.5% (active),99% (active),99% (active),57.1%,99% (active),100% (active),59.3%,99% (active),99% (active),99.2% (active),94% (active),99% (active),52.2%
CCCC(C)(COC(N)=O)COC(=O)NC1CC1 (stereo not given),-8%,0%,21.9%,-12%,0%,0.05%,-8%,0%,36.3%,-2%,-6%,37.1%,0%,-5%,-4.4%,14%,7%,-2%
COC1(O[C@H]2CC[C@H]3[C@@H]4CCC5=CC(=O)CC[C@]5(C)[C@H]4CC[C@]23C)CCCCC1,3%,-8%,99.5% (active),5%,2%,99.5% (active),-30%,-33%,99.5% (active),1%,-4%,99.2% (active),1%,-4%,99.1% (active),-25%,-56%,99.4% (active)
O=C(N/N=C/c1cc(Br)cc(Br)c1[O-])c1ccccc1O.O=C(N/N=C/c1cc(Br)cc(Br)c1[O-])c1ccccc1O.[Mn+2],96% (active),94% (active),97.6% (active),98% (active),96% (active),95.7% (active),98% (active),93% (active),93.2% (active),93% (active),90% (active),97.3% (active),96% (active),94% (active),96% (active),96% (active),94% (active),98% (active)
C=CCc1cc(Cl)ccc1OC(=O)N(C)C,5%,-2%,-7.75%,5%,-4%,3.45%,5%,-2%,-6.55%,6%,-1%,-19.3%,0%,-21%,-11.8%,0%,-1%,31.8%
O=Cc1ccccc1O.O=Cc1ccccc1O.[O]=[Mo]=[O],5%,29%,11.8%,-1%,36%,3.65%,8%,41%,8.2%,-7%,16%,42%,-3%,34%,-5.6%,2%,46%,2.45%
